Data on 38 compounds can be found in PubChem BioAssay (Tox21).

Inconclusive results are not listed. Values without a mark were called inactive. Calls come from the whole dose curve; as a rule, active = well fitted curve in the direction sought with a large enough effect in the repeat runs; inconclusive = weak or mixed curves; inactive = no such curve, though single readings can be large; an effect the other way counts as inactive or inconclusive.
% is set by controls: 0 for no effect and ±100 for the full control effect.

One experiment in a line: qHTS assay to identify small molecule antagonists of the TGF-beta/Smad signaling pathway - cell viability counter screen (AID 1346824). Note: nearly all actives have a fitted effect of over 50% in size. Particulars: SBE-bla HEK293T viability, CellTiter-Glo luminescence; series mostly up to 76.8 µM; viability change, negative = cytotoxic: at the top concentration. Summed up: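 Cytotoxicity counter-screen run in the same wells as the beta-lactamase Smad reporter read: CellTiter-Glo luminescence after 30 min at room temperature. HEK 293T SBE-bla cells had 5 hr compound exposure at 37 C with TGF-beta1 (0.25 ng/mL stock).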
(qHTS replaces the single test concentration by a dilution series.)
As for `C=C(C)C(=O)OCC1CCCO1` (configuration not stated), the “viability change, negative = cytotoxic” value is 1.2%. Still for that read-out and setting: the result for `CC(=O)Nc1ccc(OCC(O)CNC(C)C)cc1` (configuration not stated) reads 0.316% [at 35.3 µM]; that for `CN(C)[C@@H]1C(=O)C(C(=O)NCN2CCCC2)=C(O)[C@@]2(O)C(=O)C3=C(O)c4c(O)cccc4[C@@](C)(O)C3C[C@@H]12` (some centres not stated), 4.45% [at 35.3 µM]; that for `COc1cc(C(=O)NCc2ccc(OCCN(C)C)cc2)cc(OC)c1OC`, -2.18% [at 35.3 µM]. As to `CCCC(C)C(=O)OCC` (configuration not stated), the “viability change, negative = cytotoxic” value was 0.608%. The same measure, in the same setting: the result for `CCCCOC(=O)CCC(C)=O` reads -0.787%; that for `CC(C#N)(CCC(=O)O)N=NC(C)(C#N)CCC(=O)O` (configuration not stated), 8.86%.

Turning to `O=S(=O)(O)c1cccc2ccccc12`, the “viability change, negative = cytotoxic” value is 1.74%. The same measure, in the same setting: the figure for `CN(C)C(=O)Oc1cccc([N+](C)(C)C)c1` is -3.94% [at 35.3 µM]; for `CC(=O)N[C@H]1[C@H]([C@H](O)[C@H](O)CO)OC(C(=O)O)=C[C@@H]1N=C(N)N` it is -6.93% [at 35.3 µM]; for `CCN[C@@H]1C[C@H](N)[C@@H](OC2OC(CN)=CCC2N)[C@H](O)[C@H]1O[C@H]1OC[C@](C)(O)[C@H](NC)[C@H]1O` (some centres not stated) it is 6.56% [at 0.29 µM]. In the case of `C=CC(=O)OCCCl`, the “viability change, negative = cytotoxic” value was -4.9%.

`CCCc1nn(C)c2c(=O)[nH]c(-c3cc(S(=O)(=O)N4CCN(C)CC4)ccc3OCC)nc12`: the “viability change, negative = cytotoxic” value is 5.02% [at 35.3 µM]. On to `C[N+]12CCC(CC1)C(OC(=O)C(O)(c1ccccc1)c1ccccc1)C2` (configuration not stated), for which the “viability change, negative = cytotoxic” value is 6.29% [at 35.3 µM].

The nature of another experiment: qHTS assay to identify small molecule agonists of the TGF-beta/Smad signaling pathway - cell viability counter screen (AID 1346829). Note: top concentration of the series differs between compounds; nearly all actives have a fitted effect of over 45% in size. Particulars: SBE-bla HEK293T viability, CellTiter-Glo luminescence, 5 h; series mostly up to 76.8 µM; activity change, negative = cytotoxicity: at the top concentration. Summed up: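 HEK 293T SBE-bla line, 5 hr compound exposure at 37 C, multiplexed CellTiter-Glo viability read by luminescence.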
With `Cc1ccccc1N=C(N)N=C(N)N`, the “activity change, negative = cytotoxicity” value is 5.71%. In the case of `FB(F)F`, the “activity change, negative = cytotoxicity” value was 19.2%.

For `CCCC(=O)O[C@]1(C(=O)CC)CC[C@H]2[C@@H]3CCC4=CC(=O)CC[C@]4(C)[C@H]3[C@@H](O)C[C@@]21C`, the “activity change, negative = cytotoxicity” value is -0.083% [at 35.3 µM]. Still for that read-out and setting: the figure for `CCO[Si](OCC)(OCC)c1ccccc1` is -4.57%; for `Cc1cccc(C)c1NC(=O)CC12CCCN1CCC2` it is -2.09% [at 35.3 µM]. Take `O=S(=O)(O)c1cc(O)c(O)c(S(=O)(=O)O)c1`: the “activity change, negative = cytotoxicity” value is 1.33%. Same read-out and setting: the result for `CC(C)C1CCC(O)CC1` (configuration not stated) reads -0.252%; that for `CC1=NN(c2cc(S(=O)(=O)O)ccc2Cl)C(=O)C1N=Nc1ccccc1` (configuration not stated), 5.75%; that for `CC12CCC(C(=O)C1=O)C2(C)C` (configuration not stated), 8.91%. Same read-out and setting: the figure for `C=CN1CCCCCC1=O` is -10.6%; for `CCCCCCCCCCCCCCCCCCO` it is 9.99% [at 35.3 µM]; for `CC(C)C(=O)OC(=O)C(C)C` it is 2.96%. The same measure, in the same setting: the result for `[O-][n+]1cccc(CO)c1` reads 9.98% [at 35.3 µM]; that for `CCCCCC(=O)OCCc1ccccc1`, 3.69%. For `CC(=O)NC(=O)c1ccccc1O`, the “activity change, negative = cytotoxicity” value is 8.35% [at 35.3 µM]. Still for that read-out and setting: the result for `COc1cc(C(=O)OC(COCCC(C)C)CN2CCOCC2)cc(OC)c1OC` (configuration not stated) reads -18.7% [at 35.3 µM]. On the same count and under the same terms, the figure for `CO[Si](C)(OC)c1ccccc1` is 0.791%; for `C=COC(=O)C(C)(CC)CCC(C)C` (configuration not stated) it is 1.75%; for `C=C[Si](OC(C)=O)(OC(C)=O)OC(C)=O` it is -0.317%. On the same count and under the same terms, the figure for `COc1c(N2CCNC(C)C2)c(F)cc2c(=O)c(C(=O)O)cn(C3CC3)c12` (configuration not stated) is -5.73% [at 35.3 µM]; for `CC1(C)OC[C@@H](COC(=O)CCc2ccc(OC[C@@H](O)CNCCNC(=O)N3CCOCC3)cc2)O1` it is -1.83% [at 35.3 µM]; for `C=CC(C)(CCC=C(C)C)OC(=O)CC` (configuration not stated) it is 3.3%. As to `c1ccc(Cc2ccccc2)cc1`, the “activity change, negative = cytotoxicity” value is 10.6%. The same measure, in the same setting: the result for `CC(C)(C#N)Nc1nc(Cl)nc(NC2CC2)n1` reads -0.887%. The same measure, in the same setting: the result for `C=C(C)C(=O)OCC1CCCO1` (configuration not stated) reads 1.73%; that for `CC(=O)Nc1ccc(OCC(O)CNC(C)C)cc1` (configuration not stated), 8.09% [at 35.3 µM]; that for `CN(C)[C@@H]1C(=O)C(C(=O)NCN2CCCC2)=C(O)[C@@]2(O)C(=O)C3=C(O)c4c(O)cccc4[C@@](C)(O)C3C[C@@H]12` (some centres not stated), -0.0817% [at 35.3 µM]. On the same count and under the same terms, the result for `COc1cc(C(=O)NCc2ccc(OCCN(C)C)cc2)cc(OC)c1OC` reads 11% [at 35.3 µM]; that for `CCCC(C)C(=O)OCC` (configuration not stated), -0.914%; that for `CCCCOC(=O)CCC(C)=O`, 2.33%.

`CC(C#N)(CCC(=O)O)N=NC(C)(C#N)CCC(=O)O` (configuration not stated): the “activity change, negative = cytotoxicity” value is -8.56%. On the same count and under the same terms, the figure for `O=S(=O)(O)c1cccc2ccccc12` is -11%; for `CN(C)C(=O)Oc1cccc([N+](C)(C)C)c1` it is 2.4% [at 35.3 µM]; for `CC(=O)N[C@H]1[C@H]([C@H](O)[C@H](O)CO)OC(C(=O)O)=C[C@@H]1N=C(N)N` it is 5.37% [at 35.3 µM].

Consider `CCN[C@@H]1C[C@H](N)[C@@H](OC2OC(CN)=CCC2N)[C@H](O)[C@H]1O[C@H]1OC[C@](C)(O)[C@H](NC)[C@H]1O` (some centres not stated), for which the activity change, negative = cytotoxicity is -2.15% [at 0.29 µM]. Still for that read-out and setting: the result for `C=CC(=O)OCCCl` reads 0.119%; that for `CCCc1nn(C)c2c(=O)[nH]c(-c3cc(S(=O)(=O)N4CCN(C)CC4)ccc3OCC)nc12`, 2.48% [at 35.3 µM]. On the same count and under the same terms, the figure for `C[N+]12CCC(CC1)C(OC(=O)C(O)(c1ccccc1)c1ccccc1)C2` (configuration not stated) is -28.5% [at 35.3 µM].
